Source: PubChem BioAssay AID1159580 (chemical genetic matrix, 2015)
Hit rate of the full screen: of about 5,500 compounds, about 2,000 (36%) were called active. Not shown: some 18% with an inconclusive outcome. The list shows a part of the results. A number with no mark means an inactive call. No stated cut-off is given here; in the data, active means normalized growth mostly below about 0.91 (no sharp cut-off); inconclusive means no clear call, values can overlap the other calls; inactive means mostly above about 0.92.

Test: chemical genetic growth profiling, strain panel (AID 1159580);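 further: tested at 20 µM; growth read once vehicle control cultures reached saturation at 30 °C; 1 = growth at the plate median or of vehicle wells; lower values mean less growth of the strain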
Conditions: growth OD

CCCc1nn(C)c2c(=O)[nH]c(-c3cc(S(=O)(=O)N4CCN(C)CC4)ccc3OCC)nc12
normalized growth (S. cerevisiae deletion strains, locus YJR075W, strain HOC1, active compounds read low): 1.02 | normalized growth (S. cerevisiae deletion strains, locus YKL009W, strain mrt4, active compounds read low): 1.01 | normalized growth (S. cerevisiae deletion strains, locus YKL068W, active compounds read low): 0.995 | normalized growth (S. cerevisiae deletion strains, locus YKL085W, strain MDH1 (second series), active compounds read low): 0.996 | normalized growth (S. cerevisiae deletion strains, locus YKL085W, strain MDH1, active compounds read low): 0.996 | normalized growth (S. cerevisiae deletion strains, locus YKL160W, strain elf1, active compounds read low): 0.999 | normalized growth (S. cerevisiae deletion strains, locus YKL190W, strain CNB1, active compounds read low): 1.02 | normalized growth (S. cerevisiae deletion strains, locus YKR001C, strain vps1, active compounds read low): 0.64 (active) | normalized growth (S. cerevisiae deletion strains, locus YKR026C, strain gcn3, active compounds read low): 1 | normalized growth (S. cerevisiae deletion strains, locus YKR091W, strain srl3, active compounds read low): 0.987 | normalized growth (S. cerevisiae deletion strains, locus YLL001W, strain dnm1, active compounds read low): 0.992 | normalized growth (S. cerevisiae deletion strains, locus YLL026W, active compounds read low): 0.985 | normalized growth (S. cerevisiae deletion strains, locus YLL041C, strain sdh2, active compounds read low): 0.992 | normalized growth (S. cerevisiae deletion strains, locus YLR027C, strain aat2, active compounds read low): 0.992 | normalized growth (S. cerevisiae deletion strains, locus YLR039C, strain RIC1, active compounds read low): 1.02 | normalized growth (S. cerevisiae deletion strains, locus YLR058C, strain SHM2, active compounds read low): 1.02 | normalized growth (S. cerevisiae deletion strains, locus YLR102C, strain apc9, active compounds read low): 0.988 | normalized growth (S. cerevisiae deletion strains, locus YLR113W, strain HOG1, active compounds read low): 1.03 | normalized growth (S. cerevisiae deletion strains, locus YLR221C, strain rsa3, active compounds read low): 0.988 | normalized growth (S. cerevisiae deletion strains, locus YLR258W, strain gsy2, active compounds read low): 0.984 | normalized growth (S. cerevisiae deletion strains, locus YLR262C, strain YPT6 (second series), active compounds read low): 0.986 | normalized growth (S. cerevisiae deletion strains, locus YLR262C, strain YPT6, active compounds read low): 1.05 | normalized growth (S. cerevisiae deletion strains, locus YLR268W, strain sec22, active compounds read low): 0.993 | normalized growth (S. cerevisiae deletion strains, locus YLR320W, strain mms22, active compounds read low): 0.986 | normalized growth (S. cerevisiae deletion strains, locus YLR330W, strain CHS5, active compounds read low): 1.02 | normalized growth (S. cerevisiae deletion strains, locus YLR342W, strain FKS1 (second series), active compounds read low): 1.03 | normalized growth (S. cerevisiae deletion strains, locus YLR342W, strain FKS1, active compounds read low): 0.99 | normalized growth (S. cerevisiae deletion strains, locus YLR357W, strain rsc2, active compounds read low): 0.983 | normalized growth (S. cerevisiae deletion strains, locus YLR370C, strain arc18, active compounds read low): 0.988 | normalized growth (S. cerevisiae deletion strains, locus YLR371W, strain rom2, active compounds read low): 0.978 | normalized growth (S. cerevisiae deletion strains, locus YLR384C, strain iki3, active compounds read low): 0.981 | normalized growth (S. cerevisiae deletion strains, locus YLR418C, strain cdc73, active compounds read low): 0.987 | normalized growth (S. cerevisiae deletion strains, locus YML016C, strain PPZ1, active compounds read low): 1.02 | normalized growth (S. cerevisiae deletion strains, locus YML032C, strain rad52, active compounds read low): 1 | normalized growth (S. cerevisiae deletion strains, locus YML120C, strain ndi1, active compounds read low): 0.995 | normalized growth (S. cerevisiae deletion strains, locus YML124C, strain tub3, active compounds read low): 0.99 | normalized growth (S. cerevisiae deletion strains, locus YMR058W, strain fet3, active compounds read low): 0.999 | normalized growth (S. cerevisiae deletion strains, locus YMR078C, strain ctf18, active compounds read low): 1.01 | normalized growth (S. cerevisiae deletion strains, locus YMR125W, strain sto1, active compounds read low): 0.981 | normalized growth (S. cerevisiae deletion strains, locus YMR129W, active compounds read low): 0.974 | normalized growth (S. cerevisiae deletion strains, locus YMR205C, strain PFK2, active compounds read low): 0.981 | normalized growth (S. cerevisiae deletion strains, locus YMR223W, strain ubp8, active compounds read low): 1 | normalized growth (S. cerevisiae deletion strains, locus YMR231W, strain pep5, active compounds read low): 0.988 | normalized growth (S. cerevisiae deletion strains, locus YMR263W, strain SAP30, active compounds read low): 1.03 | normalized growth (S. cerevisiae deletion strains, locus YMR307W, strain GAS1, active compounds read low): 1.1 | normalized growth (S. cerevisiae deletion strains, locus YNL067W, strain RPL9B, active compounds read low): 1.03 | normalized growth (S. cerevisiae deletion strains, locus YNL071W, strain lat1, active compounds read low): 0.991 | normalized growth (S. cerevisiae deletion strains, locus YNL128W, strain TEP1, active compounds read low): 1.02 | normalized growth (S. cerevisiae deletion strains, locus YNL153C, strain GIM3, active compounds read low): 1.02 | normalized growth (S. cerevisiae deletion strains, locus YNL183C, strain NPR1, active compounds read low): 0.978 | normalized growth (S. cerevisiae deletion strains, locus YNL209W, strain ssb2, active compounds read low): 0.99 | normalized growth (S. cerevisiae deletion strains, locus YNL233W, strain BNI4, active compounds read low): 1.02 | normalized growth (S. cerevisiae deletion strains, locus YNL248C, strain rpa49, active compounds read low): 0.981 | normalized growth (S. cerevisiae deletion strains, locus YNL250W, strain rad50, active compounds read low): 0.995 | normalized growth (S. cerevisiae deletion strains, locus YNL271C, strain bni1, active compounds read low): 0.99 | normalized growth (S. cerevisiae deletion strains, locus YNL298W, strain CLA4, active compounds read low): 0.984 | normalized growth (S. cerevisiae deletion strains, locus YNL307C, strain MCK1, active compounds read low): 0.995 | normalized growth (S. cerevisiae deletion strains, locus YNL322C, strain KRE1 (second series), active compounds read low): 0.982 | normalized growth (S. cerevisiae deletion strains, locus YNL322C, strain KRE1, active compounds read low): 1.01 | normalized growth (S. cerevisiae deletion strains, locus YNR049C, strain mso1, active compounds read low): 0.992 | normalized growth (S. cerevisiae deletion strains, locus YNR052C, strain pop2, active compounds read low): 1 | normalized growth (S. cerevisiae deletion strains, locus YOL006C, strain TOP1, active compounds read low): 1.1 | normalized growth (S. cerevisiae deletion strains, locus YOL012C, strain htz1): 0.868 | normalized growth (S. cerevisiae deletion strains, locus YOL147C, strain pex11, active compounds read low): 0.985 | normalized growth (S. cerevisiae deletion strains, locus YOR001W, strain rrp6, active compounds read low): 0.999 | normalized growth (S. cerevisiae deletion strains, locus YOR061W, strain CKA2, active compounds read low): 1.02 | normalized growth (S. cerevisiae deletion strains, locus YOR069W, strain VPS5, active compounds read low): 1.02 | normalized growth (S. cerevisiae deletion strains, locus YOR070C, strain gyp1, active compounds read low): 0.984 | normalized growth (S. cerevisiae deletion strains, locus YOR080W, strain dia2, active compounds read low): 0.996 | normalized growth (S. cerevisiae deletion strains, locus YOR083W, strain WHI5, active compounds read low): 0.987 | normalized growth (S. cerevisiae deletion strains, locus YOR106W, strain vam3, active compounds read low): 0.987 | normalized growth (S. cerevisiae deletion strains, locus YOR136W, strain idh2, active compounds read low): 0.991 | normalized growth (S. cerevisiae deletion strains, locus YOR144C, strain elg1, active compounds read low): 0.986 | normalized growth (S. cerevisiae deletion strains, locus YOR184W, strain ser1, active compounds read low): 0.988 | normalized growth (S. cerevisiae deletion strains, locus YOR231W, strain MKK1, active compounds read low): 1.03 | normalized growth (S. cerevisiae deletion strains, locus YOR265W, strain rbl2, active compounds read low): 1 | normalized growth (S. cerevisiae deletion strains, locus YOR270C, strain vph1, active compounds read low): 0.983 | normalized growth (S. cerevisiae deletion strains, locus YOR290C, strain snf2, active compounds read low): 1 | normalized growth (S. cerevisiae deletion strains, locus YOR316C, strain cot1, active compounds read low): 0.991 | normalized growth (S. cerevisiae deletion strains, locus YPL051W, strain arl3, active compounds read low): 0.993 | normalized growth (S. cerevisiae deletion strains, locus YPL055C, strain LGE1, active compounds read low): 1.05 | normalized growth (S. cerevisiae deletion strains, locus YPL078C, strain atp4, active compounds read low): 0.994 | normalized growth (S. cerevisiae deletion strains, locus YPL106C, strain sse1, active compounds read low): 0.977 | normalized growth (S. cerevisiae deletion strains, locus YPL240C, strain hsp82, active compounds read low): 0.997 | normalized growth (S. cerevisiae deletion strains, locus YPL241C, strain CIN2, active compounds read low): 1.02 | normalized growth (S. cerevisiae deletion strains, locus YPL256C, strain CLN2, active compounds read low): 1.05 | normalized growth (S. cerevisiae deletion strains, locus YPR119W, strain clb2, active compounds read low): 0.986 | normalized growth (S. cerevisiae deletion strains, locus YPR141C, strain kar3, active compounds read low): 0.993 | normalized growth (S. cerevisiae deletion strains, locus YPR163C, strain tif3, active compounds read low): 0.982 | normalized growth (S. cerevisiae deletion strains, locus YPR167C, strain met16, active compounds read low): 0.988 | normalized growth (S. cerevisiae deletion strains, strain wtn01, active compounds read low): 0.998 | normalized growth (S. cerevisiae strains, strain wild type, active compounds read low): 1.01
